Screening data as filed in PubChem BioAssay.
Shown are actives, neighbours in structure and some others; about 19% of the full set was active somewhere.
HT1080NT lethal: kills 2HG-producing HT-1080-NT fibrosarcoma cells; HT-1080-NT fibrosarcoma viability, CellTiter-Glo ATP luminescence, 48 h; Potency, µM (highest dose often 46.1 µM), for inactives: top-dose activity, negative = less viability, hits mostly cytotoxic; hit rate 1.6% among 360,000;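 further: NT is the 2HG producing partner of a matched IDH1 knockdown line; potency means the concentration at half of the fitted maximal effect; 0% = DMSO-treated cells and -100% = media-only wells without cells; nearly all actives have a fitted effect of over 55% in size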
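Viability by CellTiter-Glo luminescence after 48 h compound exposure at 37C of HT-1080-NT cells (750/well, RPMI, 5% FBS). % activity scaled between DMSO wells and medium-only wells, then curve-fitted and categorized by curve class.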
TDP1 cell noCPT: qHTS for Inhibitors of human tyrosyl-DNA phosphodiesterase 1 (TDP1): qHTS in cells in absence of CPT. DT40 Tdp1-/- hTDP1 cells, no CPT, ATP luminescence, 48 h. Potency, µM (top dose mostly 46.2 µM), inactives show at the highest dose activity change, negative = growth inhibition, usual class: inhibitors. hit rate 15% among 420,000. AID 686978, 2013; further: potency means the concentration at half of the fitted maximal effect; nearly all actives have a fitted effect of over 55% in size
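DT40 Tdp1-/-;hTDP1 cells, no CPT (DMSO vehicle only), 400 cells/well; compounds pin-transferred; ≥48 hr, 37 °C; CellTiter-Glo 30 min RT dark, luminescence read.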
IL1B secr inh: blocks inflammasome-driven IL-1 beta release; THP-1 LPS/ATP IL-1B secretion, AlphaLISA, 16 h; hits give low values; activity change, % at 57.5 µM; hit rate 4.7% among 360,000; in the data active means activity change below about -50%; inconclusive means mostly about -30% to -49%
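THP-1 cells pretreated 1 hr with compounds (up to 57.5 uM final), then stimulated with LPS (250 ng/mL final) plus ATP (1.25 mM final); secreted IL-1B measured by AlphaLISA after 16 hr, decreased signal indicating inhibition.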
ELG1 repair inh: inhibitors of ELG1-dependent DNA repair in HEK293T cells. Potency, µM (doses to about 46.1 µM), without a hit: at the top dose activity change, negative = inhibition, most hits filed as inhibitors. hit rate 2.3% among 330,000. HEK293T ELG1-luciferase reporter, luminescence, 16 h; DNA damage induced by 5-fluorouridine. AID 504467; further: potency means the concentration at half of the fitted maximal effect; nearly all actives have a fitted effect of over 55% in size
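Overnight (16 hr) co-exposure of 2,000 cells/well to 5-fluorouridine and compound at 37 °C preceded detection. Luciferase was quantified via ONE-Glo luminescence; loss of signal denotes inhibition.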
HT1080 IDH1KD tx: toxicity to HT-1080 IDH1 knockdown cells (counter line); HT-1080 IDH1 knockdown viability, ATP luminescence, 48 h; hit rate 2% among 360,000; Potency, µM (doses to about 46.1 µM), for inactives: at the highest dose activity, negative = toxicity, actives largely listed as cytotoxic; AID 686971;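 further: potency means the concentration at half of the fitted maximal effect; 0% = DMSO wells and -100% = cell-free medium wells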
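In this qHTS, HT-1080 cells depleted of IDH1 are exposed for 48 h at 37 °C to compound titrations. Toxicity is scored from CellTiter-Glo luminescence, with DMSO as full viability and medium alone as none.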
DT40 TDP1 CPT: DT40-hTDP1 cell growth loss with CPT; Potency, µM (top dose mostly 46.2 µM), for inactives: top-dose activity change, negative = growth inhibition, actives largely listed as inhibitors; chicken DT40 Tdp1-/-;hTDP1 cells + 20 nM CPT, ATP luminescence, 48 h; hit rate 12% among 420,000; further: potency means the concentration at half of the fitted maximal effect; nearly all actives have a fitted effect of over 55% in size
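Cell growth measured by CellTiter-Glo luminescence after a minimum 48 h, 37 C compound exposure with 20 nM CPT in Tdp1-knockout DT40 cells stably expressing hTDP1, seeded 400/well; qHTS titration format.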
Active calls of the source: *; ? = inconclusive; · = not tested or not shown; ! = a repeat was not active. Unless noted, the call rests on the fitted dose curve; in most records, active means well fitted curve in the direction sought with a large enough effect; inconclusive means small, poorly fitted or top-dose-only effect, or another doubt; inactive means no such curve, though single readings can be large; an effect the other way counts as inactive or inconclusive. Unless noted, on the % scale 0 is the no-effect control and ±100 the full control effect.

SMILES	HT1080NT lethal	TDP1 cell noCPT	IL1B secr inh	ELG1 repair inh	HT1080 IDH1KD tx	DT40 TDP1 CPT
CC(=O)N(O)c1ccc(/C=C2\C=Cc3ccccc32)cc1	·	3.2µM*	·	·	·	1.4µM*
O=C(CC(NCc1cccnc1)C(=O)O)Nc1ccc(F)cc1 (stereo not drawn)	·	7%	·	·	·	-3%
Cc1ccc(CNC(=O)CS(=O)(=O)Cc2nc(-c3ccc(C)cc3)oc2C)cc1	-4%	4%	-26	-13%	2%	-5%
Cc1sc(NC(=O)C2c3ccccc3Oc3ccccc32)c(C(=O)OC(C)C)c1C	·	?	·	·	·	18µM*
Cc1cc(C)c(N2CCN(S(=O)(=O)N3CCCCCC3)CC2)c(C)c1	?	18µM*	-2	?	?	?
C[C@@H]1CN([C@H](C)CO)S(=O)(=O)c2ccc(C#Cc3ccccc3)cc2O[C@H]1CN(C)C(=O)Nc1ccc2c(c1)OCO2	-25%	16µM*	?	·	?	13µM*
Cc1ccccc1NNC(N)=S	0%	23µM*	?	-1%	0%	21µM*
COCCn1c(=O)c2c(nc3n2CC(C)CN3CCc2ccccc2)n(C)c1=O (stereo not drawn)	0%	?	29	-2%	8%	?
CCN1CCN(Cc2ccc(NC(=O)c3ccc(C)c(/C=C/c4cnc(Nc5cc(N6CCNCC6)nc(C)n5)cn4)c3)cc2C(F)(F)F)CC1	?	15µM*	-100*	4%	18µM*!	3.3µM*
Cc1ccc(-n2nc3c(N4CCCC(C(=O)NCc5ccc(Cl)cc5)C4)nnc(C)c3c2C)cc1 (stereo not drawn)	·	18µM*	·	·	·	9.2µM*
COc1cc(OC)cc(C(=O)Nc2ccc(-c3nc4cc(C(C)C)ccc4o3)cc2)c1	·	21µM*	·	·	·	21µM*
CCOc1cc(CNC(=O)c2ccc3c(c2)nc2n3CCCCC2)ccc1OC	·	-11%	·	·	·	-13%
COc1ccc(C)cc1NC(=O)Cn1c(=O)n(Cc2nc(C)no2)c(=O)c2ccccc21	·	?	·	·	·	-26%
CN1C=CC(C(C(N)=O)c2ccccc2)c2ccccc21 (stereo not drawn)	-5%	?	12	·	-11%	24%
CCCCN(C(=O)CCCc1nc2ccccc2c(=O)[nH]1)c1c(N)n(CC(C)C)c(=O)[nH]c1=O	-1%	-5%	1	3%	8%	-6%
CC1CC(C)C(=NNC(N)=O)C(C(O)CC2CCC(=O)NC2=O)C1 (stereo not drawn)	-3%	2.3µM*	-17	·	?	1.6µM*
Cc1ccc(CN2c3ccccc3S(=O)(=O)c3ccccc32)cc1	·	?	·	·	·	26µM*
COc1ccc(/C=C2/Sc3ccc(C(=O)NCCCN4CCOCC4)cc3NC2=O)cc1OC	?	2.6µM*	43	16%	21µM*	4.6µM*
COc1cc(Br)cc(/C=N/NC(=O)Cc2ccccc2)c1O	18µM*	0.46µM*	99	·	8.2µM*	0.52µM*
COc1ccc(NC(=O)CN2C(=O)/C(=C3\SC(=S)N(C4CCS(=O)(=O)C4)C3=O)c3ccccc32)cc1 (stereo not drawn)	1%	18µM*	?	2%	?	9.2µM*
Cc1c(NC(=O)COC(=O)c2cc3c4ccccc4n(C)c3s2)c(=O)n(-c2ccccc2)n1C	-12%	-30%	-55*	?	-1%	-14%
CCOC(=O)C1CCCN(C(=O)CSc2ccc(Br)cc2)C1 (stereo not drawn)	11%	18µM*	-8	18%	-6%	13µM*
COc1cc2c(cc1OC)C(c1ccc(Cl)cc1)N(c1cccc(C#N)c1)C(=O)C2 (stereo not drawn)	·	?	·	·	·	23µM*
CCCCNc1c(-c2cccc(-c3ccc(OC)cc3)c2)nc2cc(C)ccn12	?	18µM*	-71*	23µM*	?	16µM*
Cc1ccc2nc(Nc3ccc(Cl)cc3)c3nncn3c2c1	2%	?	43	5%	7%	?
SMILES	HT1080NT lethal	TDP1 cell noCPT	IL1B secr inh	ELG1 repair inh	HT1080 IDH1KD tx	DT40 TDP1 CPT
CCN1CCN(Cc2ccc(NC(=O)c3cc(NC(=O)c4cc(-c5ccc(OC)cc5)n[nH]4)cc(OC)c3)cc2C(F)(F)F)CC1	?	4.6µM*	0	14%	?	?
NC1=C(O)C(=O)C(c2ccccc2)O1 (stereo not drawn)	6%	5%	5	15%	1%	-9%
CCCCOc1ccc(NC(=O)CSc2ccc(C(=O)O)cn2)cc1	·	11%	·	·	·	-2%
Cc1c(NC(=O)C(C)OC(=O)CCOc2ccccc2)c(=O)n(-c2ccccc2)n1C (stereo not drawn)	3%	3%	7	-4%	4%	-5%
COc1ccccc1CNc1ncncc1-c1ccccc1C(F)(F)F	·	-17%	·	·	·	-4%
COc1ccccc1CNC(=O)c1ccc(-c2ccccc2)cc1	-14%	-18%	0	?	0%	12%
CCOc1ccc(S(=O)(=O)N2CCC(n3c(C)nc4cccnc43)CC2)cc1	·	12µM*	·	·	·	21µM*
CC(C)CNc1ncnc2c1ncn2[C@H]1CN(Cc2cccs2)C[C@@H](CO)O1	-1%	?	-4	·	9%	?
O=C(c1ccccc1)c1c[nH]c(C(=O)C(Cl)(Cl)Cl)c1	-12%	?	-18	4%	-2%	?
CCc1ccc(S(=O)(=O)Nc2ccc(-c3ccc(N4CCCCCC4)nn3)cc2)cc1	·	-7%	·	·	·	-11%
CCCCn1nnnc1C1(C)CCC(=O)N1C1CC1 (stereo not drawn)	13%	-1%	19	·	6%	-9%
CCOC(=O)[C@]12CCCC=C1N(Cc1ccc3c(c1)OCO3)C(=O)[C@H](CC(=O)NCc1ccc(C)o1)C2	-15%	?	-14	·	0%	?
COc1ccccc1-c1nn2c(-c3cc(-c4ccccc4)n[nH]3)nnc2s1	·	4.5µM*	·	·	·	6.3µM*
Cc1cccc(NC(=O)c2ccc(C3SCC(=O)N3CCc3ccccc3)cc2)c1 (stereo not drawn)	-21%	?	-25	26µM*	?	?
